Here are results for 26 molecules from paper PMC9911399, “Two distinct binding modes provide the RNA-binding protein RbFox with extraordinary sequence specificity”.

The chains are these.
T1: RBFOX1 RRM (Homo sapiens, UniProt Q9NWB1 109-208)
T1 sequence: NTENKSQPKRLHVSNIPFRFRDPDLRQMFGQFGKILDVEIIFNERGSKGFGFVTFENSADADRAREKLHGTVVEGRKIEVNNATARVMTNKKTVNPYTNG

B1: GGGCCGU (DNA:RNA)
RNA: GGGAGACCGGAAUUCAGAUUGUCCGGGCCGUUUAAAUCCCGUCGUAGCCACCA
DNA 1: CAATCTGAATTCCGGTCTCCC
DNA 2: TGGTGGCTACGACGGGATT
B2: GGGGGCC (DNA:RNA)
RNA: B1 RNA with C28G, C29G, G30C, U31C
DNA 1: CAATCTGAATTCCGGTCTCCC
DNA 2: TGGTGGCTACGACGGGATT
B3: CGGGCCG (DNA:RNA)
RNA: B1 RNA with G25C, C28G, G30C, U31G
DNA 1: CAATCTGAATTCCGGTCTCCC
DNA 2: TGGTGGCTACGACGGGATT
B4: CGGCCUG (DNA:RNA)
RNA: B1 RNA with G25C, G30U, U31G
DNA 1: CAATCTGAATTCCGGTCTCCC
DNA 2: TGGTGGCTACGACGGGATT
B5: GGGGCCG (DNA:RNA)
RNA: B1 RNA with C28G, G30C, U31G
DNA 1: CAATCTGAATTCCGGTCTCCC
DNA 2: TGGTGGCTACGACGGGATT
B6: GGGGCCC (DNA:RNA)
RNA: B1 RNA with C28G, G30C, U31C
DNA 1: CAATCTGAATTCCGGTCTCCC
DNA 2: TGGTGGCTACGACGGGATT
B7: CGGGCCC (DNA:RNA)
RNA: B1 RNA with G25C, C28G, G30C, U31C
DNA 1: CAATCTGAATTCCGGTCTCCC
DNA 2: TGGTGGCTACGACGGGATT
B8: GGGCCUG (DNA:RNA)
RNA: B1 RNA with G30U, U31G
DNA 1: CAATCTGAATTCCGGTCTCCC
DNA 2: TGGTGGCTACGACGGGATT
B9: GGGCCCU (DNA:RNA)
RNA: B1 RNA with G30C
DNA 1: CAATCTGAATTCCGGTCTCCC
DNA 2: TGGTGGCTACGACGGGATT
B10: CACCUAU (DNA:RNA)
RNA: B1 RNA with G25C, G26A, G27C, C29U, G30A
DNA 1: CAATCTGAATTCCGGTCTCCC
DNA 2: TGGTGGCTACGACGGGATT
B11: AAGUACA (DNA:RNA)
RNA: B1 RNA with G25A, G26A, C28U, C29A, G30C, U31A
DNA 1: CAATCTGAATTCCGGTCTCCC
DNA 2: TGGTGGCTACGACGGGATT
B12: UGCGGAA (DNA:RNA)
RNA: B1 RNA with G25U, G27C, C28G, C29G, G30A, U31A
DNA 1: CAATCTGAATTCCGGTCTCCC
DNA 2: TGGTGGCTACGACGGGATT
B13: UCAUCGU (DNA:RNA)
RNA: B1 RNA with G25U, G26C, G27A, C28U
DNA 1: CAATCTGAATTCCGGTCTCCC
DNA 2: TGGTGGCTACGACGGGATT
B14: AUAAGUU (DNA:RNA)
RNA: B1 RNA with G25A, G26U, G27A, C28A, C29G, G30U
DNA 1: CAATCTGAATTCCGGTCTCCC
DNA 2: TGGTGGCTACGACGGGATT
B15: UGAGCCA (DNA:RNA)
RNA: B1 RNA with G25U, G27A, C28G, G30C, U31A
DNA 1: CAATCTGAATTCCGGTCTCCC
DNA 2: TGGTGGCTACGACGGGATT
B16: ACAUCCA (DNA:RNA)
RNA: B1 RNA with G25A, G26C, G27A, C28U, G30C, U31A
DNA 1: CAATCTGAATTCCGGTCTCCC
DNA 2: TGGTGGCTACGACGGGATT
B17: UUUGAUA (DNA:RNA)
RNA: GGGAGACCGGAAUUCAGAUUGUCCUUUGAUAUUAAAUCCCGUCGUAGCCACCA
DNA 1: CAATCTGAATTCCGGTCTCCC
DNA 2: TGGTGGCTACGACGGGATT
B18: UGGACUG (DNA:RNA)
RNA: B1 RNA with G25U, C28A, G30U, U31G
DNA 1: CAATCTGAATTCCGGTCTCCC
DNA 2: TGGTGGCTACGACGGGATT
B19: UGGAGAC (DNA:RNA)
RNA: B1 RNA with G25U, C28A, C29G, G30A, U31C
DNA 1: CAATCTGAATTCCGGTCTCCC
DNA 2: TGGTGGCTACGACGGGATT
B20: AGGACUG (DNA:RNA)
RNA: B1 RNA with G25A, C28A, G30U, U31G
DNA 1: CAATCTGAATTCCGGTCTCCC
DNA 2: TGGTGGCTACGACGGGATT
B21: UGUGGAC (DNA:RNA)
RNA: B17 RNA with U26G, A29G, U30A, A31C
DNA 1: CAATCTGAATTCCGGTCTCCC
DNA 2: TGGTGGCTACGACGGGATT
B22: GGACUGU (DNA:RNA)
RNA: B1 RNA with G27A, C29U
DNA 1: CAATCTGAATTCCGGTCTCCC
DNA 2: TGGTGGCTACGACGGGATT
B23: CAGACUG (DNA:RNA)
RNA: B1 RNA with G25C, G26A, C28A, G30U, U31G
DNA 1: CAATCTGAATTCCGGTCTCCC
DNA 2: TGGTGGCTACGACGGGATT
B24: GGGACUG (DNA:RNA)
RNA: B1 RNA with C28A, G30U, U31G
DNA 1: CAATCTGAATTCCGGTCTCCC
DNA 2: TGGTGGCTACGACGGGATT
B25: GGGACCG (DNA:RNA)
RNA: B1 RNA with C28A, G30C, U31G
DNA 1: CAATCTGAATTCCGGTCTCCC
DNA 2: TGGTGGCTACGACGGGATT
B26: CGGACUG (DNA:RNA)
RNA: B1 RNA with G25C, C28A, G30U, U31G
DNA 1: CAATCTGAATTCCGGTCTCCC
DNA 2: TGGTGGCTACGACGGGATT

Positions count from the first letter of the chain named. Over roughly 16,000 sequences, “ka relative to ugcaugu” has its median near 0.0091; the highest 2% begin near 0.032. The entries come from a sample that favours the highest values as a whole.

This assay addresses T1, RBFOX1 RRM. Briefly: EMSA; HiTS-Eq, 1 nM pool, 10 min; buffer printed only for the single-RNA assays: 10 mM Tris pH 7.5, 150 mM NaCl, 3.4 mM EDTA, 0.001% NP-40, 30 C. Particulars: tags: His6 N-terminal (pET28a); label: 5' 32P. In outline: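 Purified RbFox RRM, wild type or mutant, was incubated for 10 min in 50 µL with 1 nM of a 5′-radiolabelled RNA pool carrying 7 randomized nucleotides, whose flanks were annealed to DNA oligonucleotides, over a series of increasing protein concentrations. Unbound RNA was resolved on 8% native PAGE, cut out, reverse-transcribed, barcoded by PCR and sequenced on an Illumina HiSeq 2500. Relative association constants were derived from changes in read counts for each RNA species versus the control reaction and normalised to the cognate motif.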
On the technique in general: In EMSA bound probe runs differently from free probe, usually more slowly.
For the molecule B1, the binding signal is 0.0153 KA relative to UGCAUGU.
The result for B2 reads 0.0256 KA relative to UGCAUGU; that for B3, 0.0351 KA relative to UGCAUGU; that for B4, 0.0257 KA relative to UGCAUGU.
Next, B5: 0.027 KA relative to UGCAUGU; B6: 0.0409 KA relative to UGCAUGU.
Consider B7, for which the binding signal was 0.0176 KA relative to UGCAUGU.
In the case of B8, the binding signal was 0.0377 KA relative to UGCAUGU.
Next, B9: 0.00615 KA relative to UGCAUGU; B10: 0.000316 KA relative to UGCAUGU.
As to B11, the binding signal was 0.00261 KA relative to UGCAUGU.
Next, B12: 0.0165 KA relative to UGCAUGU; B13: 0.0124 KA relative to UGCAUGU; B14: 0.00282 KA relative to UGCAUGU.
B15: the binding signal was 0.00784 KA relative to UGCAUGU.
In the case of B16, the binding signal was 0.000399 KA relative to UGCAUGU.
Next, B17: 0.0145 KA relative to UGCAUGU; B18: 0.0448 KA relative to UGCAUGU; B19: 0.007 KA relative to UGCAUGU.
For the molecule B20, the binding signal is 0.0275 KA relative to UGCAUGU.
The result for B21 reads 0.00524 KA relative to UGCAUGU; that for B22, 0.0223 KA relative to UGCAUGU; that for B23, 0.0132 KA relative to UGCAUGU.
Turning to B24, the binding signal is 0.0322 KA relative to UGCAUGU.
Next, B25: 0.0273 KA relative to UGCAUGU; B26: 0.0352 KA relative to UGCAUGU.
